In PubChem BioAssay (NCI) one finds growth data, which are given here for 13 molecules.

Compounds without any hit were thinned out: in the full panel of roughly 83,000, 20% have a hit.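 Cells were grown in 96-well plates and exposed to the test compound at a single concentration for 48 hours; results are reported as percent growth, with values below 10 considered active.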 A number with no mark means an inactive call. Calls of active or inactive are those of the source.

Some test systems named below: HCT-15 colon; HT29 colon; SNB-75 CNS; SNB-19 CNS; U251 CNS; PC-3 prostate; SK-MEL-5 melanoma; UACC-62 melanoma; LOX IMVI melanoma; SK-MEL-28 melanoma.
What all share (experiment): NCI-60 one-dose screen, 48 h (100 = growth as untreated, 0 = no growth, -100 = all killed)
Common to all, as to settings: 10 µM

As to `CN(C)CCOc1cccc(-c2nc3sccn3c2-c2ccnc(S(C)(=O)=O)n2)c1`, the growth in the experiment with HCT-15 colon was 92.3%; in the experiment on HT29 colon, 96.8%; with SNB-75 CNS it was 87.7%; with SNB-19 CNS, 87.5%; with U251 CNS it was 90%; in the experiment with PC-3 prostate, 80.8%. The growth in the experiment on SK-MEL-5 melanoma is 98.3%; in the experiment on UACC-62 melanoma, 91.4%; with LOX IMVI melanoma it was 92.1%; in the experiment with SK-MEL-28 melanoma, 100%.
`O=C1c2ccccc2C(=O)c2c1ccc(C(Br)Br)c2Cl`: the growth was 44% with HCT-15 colon; 52.5% in the experiment with HT29 colon; 91.4% in the experiment on SNB-75 CNS; 42.9% in the experiment on SNB-19 CNS; -26% (active) with U251 CNS; 40.5% in the experiment with PC-3 prostate. The growth in the experiment with SK-MEL-5 melanoma is 74%; in the experiment with UACC-62 melanoma, 47.2%; in the experiment on LOX IMVI melanoma, -84.4% (active); in the experiment on SK-MEL-28 melanoma, 92.3%.
`CCOC(=O)c1cc(C(=O)c2ccc(Cl)cc2)n2ccc(-c3cc[n+](CC(=O)c4ccc(OC)cc4)cc3)cc12`: the growth in the experiment with HCT-15 colon was 75.5%; with HT29 colon, -9.81% (active); with SNB-75 CNS, 93.2%; in the experiment on SNB-19 CNS, 77%; with U251 CNS it was 13.2%; with PC-3 prostate, 51.5%. The growth was 98.3% in the experiment with SK-MEL-5 melanoma, 107% in the experiment on UACC-62 melanoma, 12.9% with LOX IMVI melanoma and 99.6% with SK-MEL-28 melanoma.
For the molecule `O=C1OC(C(Cl)(Cl)Cl)OC1C(Cl)(Cl)Cl` (stereo not given), the growth with HCT-15 colon was 109%; with HT29 colon, 105%; with SNB-75 CNS, 104%; in the experiment on SNB-19 CNS it was 102%; in the experiment with U251 CNS it was 104%; in the experiment on PC-3 prostate it was 86.8%. The growth in the experiment on SK-MEL-5 melanoma is 107%; in the experiment with UACC-62 melanoma it was 95.3%; in the experiment on LOX IMVI melanoma it was 97%; in the experiment with SK-MEL-28 melanoma, 107%.
For the molecule `CC[C@@H](C(=O)[C@H](C)[C@H](O)[C@@H](C)[C@H]1O[C@H]([C@@H](CC)C(=O)O)CC[C@H]1C)C1O[C@]2(C=C[C@@H](O)[C@]3(CC[C@@](C)([C@H]4CC[C@](O)(CC)[C@H](C)O4)O3)O2)[C@H](C)C[C@@H]1C` (stereo not given in full), the growth with HCT-15 colon was 25.7%; in the experiment with HT29 colon, 26.1%; in the experiment on SNB-75 CNS, -12.7% (active); in the experiment with SNB-19 CNS, -13.3% (active); with U251 CNS, 14.2%; with PC-3 prostate, 27.5%. Further, the growth was -99.2% (active) in the experiment with SK-MEL-5 melanoma, -92.2% (active) in the experiment with UACC-62 melanoma, 29.3% in the experiment with LOX IMVI melanoma and -93% (active) in the experiment on SK-MEL-28 melanoma.
With `COc1cc2c(Nc3ccc(-c4ccc(N)cc4)cc3)ncnc2c(OC)c1OC`, the growth in the experiment with HCT-15 colon was 28.8%; in the experiment on HT29 colon it was 46.2%; in the experiment on SNB-75 CNS, 82.8%; in the experiment with SNB-19 CNS, 51.1%; in the experiment with U251 CNS, 42.6%; in the experiment with PC-3 prostate, 47.3%. Besides, the growth is -25.1% (active) in the experiment on SK-MEL-5 melanoma, 7.02% (active) in the experiment with UACC-62 melanoma, 31.1% in the experiment on LOX IMVI melanoma and 75.6% with SK-MEL-28 melanoma.
For the molecule `COc1cc(C(=O)/C=C/c2c[nH]c3ccccc23)cc(OC)c1OC`, the growth in the experiment on HCT-15 colon is 19%; in the experiment with HT29 colon, -21.1% (active); with SNB-75 CNS it was 45.9%; in the experiment on SNB-19 CNS, 34.9%; with U251 CNS it was 14.7%; in the experiment with PC-3 prostate it was 35.4%. Also, the growth in the experiment on SK-MEL-5 melanoma is -53.1% (active); with UACC-62 melanoma, 30.6%; in the experiment with LOX IMVI melanoma, 14.4%; with SK-MEL-28 melanoma it was 64.7%.
With `CCN(CC)CC(=O)N(CC)c1ccc(C)c(Cl)c1`, the growth with HCT-15 colon is 101%; in the experiment with HT29 colon, 90.1%; with SNB-75 CNS, 96.9%; with SNB-19 CNS, 104%; with U251 CNS, 87%; in the experiment with PC-3 prostate, 88.2%. The growth in the experiment on SK-MEL-5 melanoma was 98.4%; with UACC-62 melanoma, 97.7%; with LOX IMVI melanoma, 93.2%; in the experiment with SK-MEL-28 melanoma, 108%.
Take `CCN(CC)CCN1c2nc3ccccc3cc2Sc2cc3ccccc3nc21`: the growth in the experiment with HCT-15 colon is 3.28% (active); with HT29 colon it was -92.3% (active); with SNB-75 CNS, -7.91% (active); in the experiment with SNB-19 CNS, 36.4%; with U251 CNS it was 5.23% (active); in the experiment with PC-3 prostate it was -13.8% (active). For the same molecule, the growth was -68.1% (active) with SK-MEL-5 melanoma, -0.283% (active) in the experiment with UACC-62 melanoma, -100% (active) with LOX IMVI melanoma and -50.4% (active) with SK-MEL-28 melanoma.
Consider `CCC1NC(=O)c2cc(S(N)(=O)=O)c(Cl)cc2N1` (stereo not given), for which the growth was 109% in the experiment on HCT-15 colon; 109% in the experiment on HT29 colon; 105% in the experiment on SNB-75 CNS; 105% in the experiment with SNB-19 CNS; 96.3% in the experiment on U251 CNS; 93.6% in the experiment on PC-3 prostate. Besides, the growth with SK-MEL-5 melanoma was 104%; in the experiment with UACC-62 melanoma, 103%; in the experiment on LOX IMVI melanoma, 99.9%; in the experiment with SK-MEL-28 melanoma, 121%.
For `O=C(Nc1ccc(OS(=O)(=O)c2ccccc2)cc1)C1CCCCC1`, the growth in the experiment on HCT-15 colon was 67.7%; in the experiment on HT29 colon, 39.3%; in the experiment on SNB-75 CNS, 95.7%; in the experiment on SNB-19 CNS, 89.2%; in the experiment on U251 CNS, 69.6%; in the experiment with PC-3 prostate it was 72.7%. In addition, the growth in the experiment on SK-MEL-5 melanoma is 77.1%; in the experiment with UACC-62 melanoma, 89.5%; in the experiment with LOX IMVI melanoma, 86.2%; in the experiment with SK-MEL-28 melanoma, 91.7%.
For the molecule `COc1cc(C2CC(c3cc(Cl)c(C)cc3O)=NN2c2ccc(S(N)(=O)=O)cc2)cc(OC)c1OC` (stereo not given), the growth is 16.7% with HCT-15 colon; 1.52% (active) in the experiment with HT29 colon; 45.7% in the experiment with SNB-75 CNS; 48.7% in the experiment on SNB-19 CNS; 16.9% with U251 CNS; 0.104% (active) in the experiment with PC-3 prostate. The growth is -4.95% (active) in the experiment on SK-MEL-5 melanoma, 16.3% in the experiment with UACC-62 melanoma, 16.2% in the experiment on LOX IMVI melanoma and 31.7% in the experiment with SK-MEL-28 melanoma.
As to `O=C(CCCSc1nc(-c2ccccc2)cc(-c2ccc(Cl)cc2)n1)NO`, the growth with HCT-15 colon was 18.5%; with HT29 colon it was 20.3%; in the experiment with SNB-75 CNS, 5.53% (active); in the experiment with SNB-19 CNS, 20.1%; in the experiment on U251 CNS it was 16.8%; in the experiment on PC-3 prostate, 20.6%. The growth is -27.7% (active) with SK-MEL-5 melanoma, -15.3% (active) with UACC-62 melanoma, -3.49% (active) in the experiment with LOX IMVI melanoma and 30.9% in the experiment with SK-MEL-28 melanoma.
